The results in this text go back to PubChem BioAssay (NCI).

The panel holds about 83,000 compounds, 20% with a hit somewhere; the sample as a whole holds those more often.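 Note: values are percent growth. 100 is the growth of untreated cells, values between 100 and 0 indicate rising inhibition; between -100 and 0 indicates cell death.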 Active and inactive are the calls of the source. The calls were made as follows: active = growth percent below 10; inactive = the rest.

For the assay, the system named is NCI/ADR-RES ovarian. Kind of assay: NCI-60 one-dose screen, 48 h (100 = growth as untreated, 0 = no growth, -100 = all killed). The following applies: 10 µM unless noted.
Take `CCCCn1c(=O)c(C(=O)NCc2ccccc2Cl)c(O)c2ccccc21`: the growth is 56.2% (inactive). Next, `O=C(NCCCN1CC1)Nc1cccc2ccccc12`: 101% (inactive). As to `Oc1cc(N2CC2)c(O)cc1N1CC1`, the growth is 1.01% (active). The figure for `CC12CCC3C4CCC(=O)C=C4CCC3C1CC1CC(=O)OC12` (stereo not drawn) is 101% (inactive); for `CCOP(=O)(OCC)C(=O)N(CC)CC` it is 102% (inactive). Next, `C#Cc1cccc(Nc2nc(Cl)nc3cc(NC(=O)CF)ccc23)c1`: 53.9% (inactive). As to `CC[C@H](C)[C@H](NC(=O)[C@H]1CCCCN1C)C(=O)N(C)[C@H](C(=O)NC12CC(C(=O)N[C@@H](Cc3ccccc3)C[C@H](C)C(=O)OC)(C1)C2)C(C)C`, the growth was 103% (inactive).

As for `CN1CCC2(CC1)C(C#N)C(=O)NC(=O)C2C#N` (stereo not drawn), the growth is 113% (inactive).

As for `CC12CCC3C(CCC4CC(O)CCC43C)C1CCC2=O` (stereo not drawn), the growth was 163% (inactive). `C=CC[PH+](c1ccccc1)c1ccccc1.C=CC[PH+](c1ccccc1)c1ccccc1.[Pt+2].[S-]c1nc2ccccc2[nH]1.[S-]c1nc2ccccc2[nH]1`: the growth is 88.4% (inactive).

For the compound `Cc1cc[c-]cc1.Fc1c[c-]c(-c2ccccn2)c(F)c1.[Pt+2].c1ccc([PH+](c2ccccc2)c2ccccn2)cc1`, the growth is 88.2% (inactive). The figure for `C=C[Se]CC(=O)/C=C/c1ccccc1` is 87.9% (inactive). Next, `CCCCCCCCCCCCCCCCCC1OCC(COC(=O)O[C@@H](C(=O)O[C@H]2C[C@@]3(O)[C@@H](OC(=O)c4ccccc4)[C@@H]4[C@]5(OC(C)=O)CO[C@@H]5C[C@H](O)[C@@]4(C)C(=O)[C@H](OC(C)=O)C(=C2C)C3(C)C)[C@@H](NC(=O)c2ccccc2)c2ccccc2)O1` (stereo partly drawn): 103% (inactive).
